From PubChem BioAssay
rTrxR1 inhibitor – blocks rat thioredoxin reductase 1 | O89049 | recombinant rTrxR1, NADPH fluorescence consumption, selenite substrate | Potency, µM (doses to about 114 µM), for inactives: at the top dose activity change, negative = inhibition, actives largely listed as inhibitors | hit rate 1% among 390,000; further: potency means the concentration at half of the fitted maximal effect; on the % scale 0 is the no-effect control and ±100 the full control effect; nearly all actives have a fitted effect of over 65% in size
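Rat TrxR1 (90 nM in the dispensed reagent) was pre-reduced with 400 uM NADPH for 5 min at room temperature, then incubated with compound for 15 min. After 400 uM selenite was added, NADPH fluorescence (Ex 340/Em 450 nm) was followed for 8 min.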
Giardia killer – kills Giardia lamblia. hit rate 0.15% among 340,000. activity change, % at 7.66 µM, hits read low. Giardia lamblia trophozoite viability; in the data active means activity change below about -80%; inconclusive means between about -30% and that limit;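 further: parasites exposed to compound for two days anaerobically before the ATP read; on the % scale 0 is the no-effect control and ±100 the full control effect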
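Anaerobic 48 hrs incubation at 37 deg C of 100 trophozoites/well with test compounds; ATPLite 1-Step luminescence, 15-30 min RT, reports cellular ATP as viability.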
BRCA1 expr up – increases BRCA1 expression; MCF7-BRCA1-FFLuc reporter, luminescence, 48 h; response scale: scaled: vehicle 0%, 10 µM genistein 100%; hit rate 1.1% among 380,000; Potency, µM (series often up to 46.1 µM), without a hit: top-dose activation, most hits filed as activators; further: potency means the concentration at half of the fitted maximal effect; nearly all actives have a fitted effect of over 80% in size
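MCF7-BRCA1-FFLuc, 2000 cells/well; 2 h attach, 37 °C/5% CO2; compound 48 h; luciferase substrate 15 min; luminescence end-point. Norm. to genistein 10 microM max activation and DMSO; concentration-response curves fitted.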
IL-2 act – activators of IL-2; IL-2 activation reporter assay, cell-based qHTS; stimulated with anti-CD3/CD4/CD28 beads; in transgenic mouse T cells; activation, % (series mostly up to about 46 µM); hit rate 0.065% among 360,000; AID 652025; in the data active means activation above about 50%; inconclusive means mostly about 30% to 49%; further: 0% is about no effect
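Readout is EGFP and DsRed signal by fluorescent plate cytometry after 18 h at 37 degrees C. Transgenic mouse T cells (750/well) received compound for 60 min before bead stimulation (anti-CD3, anti-CD4, anti-CD28); memory T cells served as non-tolerant control.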
IDH1 R132H inh – human IDH1 R132H inhibition | O75874 | IDH1-R132H enzyme, NADPH consumption, diaphorase/resazurin fluorescence | Potency, µM (doses to about 76.6 µM), for inactives: at the highest dose activity change, negative = inhibition, hits mostly inhibitors | hit rate 0.093% among 390,000 | AID 602179; further: potency means the concentration at half of the fitted maximal effect; on the % scale 0 is the no-effect control and ±100 the full control effect; nearly all actives have a fitted effect of over 65% in size
Target sequence (O75874 whole entry R132H, stated change not applied): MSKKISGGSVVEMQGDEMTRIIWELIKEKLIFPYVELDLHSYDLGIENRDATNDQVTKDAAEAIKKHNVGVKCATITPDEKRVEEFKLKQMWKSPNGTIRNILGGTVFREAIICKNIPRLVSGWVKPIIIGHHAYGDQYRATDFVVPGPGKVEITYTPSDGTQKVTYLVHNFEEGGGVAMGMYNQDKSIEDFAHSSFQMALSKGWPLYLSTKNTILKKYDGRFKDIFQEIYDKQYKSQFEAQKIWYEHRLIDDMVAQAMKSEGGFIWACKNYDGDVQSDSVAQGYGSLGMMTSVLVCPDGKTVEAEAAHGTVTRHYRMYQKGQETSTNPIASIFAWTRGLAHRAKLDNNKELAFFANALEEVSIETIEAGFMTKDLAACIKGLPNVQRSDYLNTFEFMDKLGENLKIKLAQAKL
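IDH1-R132H (0.5 ug/mL) preincubated 30 min with compound, then NADPH (0.016 mM) and alpha-KG (2 mM) added; 80 min at RT, pH 7.5. Remaining NADPH coupled via diaphorase/resazurin to fluorescence (540/590 nm); concentration-response curves normalized to no-enzyme control.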
TrxR1 substrate – substrates of rat thioredoxin reductase 1. O89049. AID 588456. Potency, µM (top dose mostly 114 µM), for the others: at the top dose activity change, negative = substrate turnover. hit rate 0.01% among 390,000. purified TrxR1 substrate turnover, NADPH consumption readout; further: potency means the concentration at half of the fitted maximal effect; on the % scale 0 is the no-effect control and ±100 the full control effect; nearly all actives have a fitted effect of over 50% in size
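Rat TrxR1, dispensed at 90 nM, was prereduced with 400 uM NADPH (final) for 5 min at ~22 deg C, then incubated with compound 15 min before 400 uM selenite. A first-read NADPH fluorescence drop versus no-compound background flagged substrates.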
* marks the source's active call; other numbers are inactive results; i = inactive; ? = inconclusive; / = no result given; [ ] = dose if it differs, or a comment. This is a sample that favours compounds with a hit; in the whole collection about 2.2% have one here. Unless noted, the call rests on the fitted dose curve; in most records, active means well fitted curve in the direction sought with a large enough effect; inconclusive means small, poorly fitted or top-dose-only effect, or another doubt; inactive means no such curve, though single readings can be large; an effect the other way counts as inactive or inconclusive.

SMILES | rTrxR1 inhibitor | Giardia killer | BRCA1 expr up | IL-2 act | IDH1 R132H inh | TrxR1 substrate
Cc1ccc(CNC(=O)CCC2CCCN(C(=O)c3ccc4c(c3)OCO4)C2)o1 (configuration not stated) | 71µM* | 4 | 12% | -2 | 3% | -4%
CC(C)(C)OC(=O)NCCC(=O)Oc1ccc2ccc(=O)oc2c1 | 50µM* | -10 | -5% | -1 | 0% | 102%
CCC(C)(C)NC(=O)CCCSc1nc2ccccc2s1 | 9%[57.1 µM] | 5 | 3.5µM* | 1 | -9% | 3%[57.1 µM]
O=C(NCCc1ccccc1)C(=O)NCC(c1cccnc1)N1CCN(c2ccc(F)cc2)CC1 (configuration not stated) | 38%[11.4 µM] | / | / | / | 14% | -12%
Oc1ccc(CNc2ccc(F)cc2)c2cccnc12 | 0.63µM* | 8 | -88% | -3 | 7% | 4%
CCOc1ccc(N(C(=O)Cn2nnc3ccccc32)C(C(=O)NCc2ccccc2)c2ccc(OC)cc2)cc1 (configuration not stated) | 28% | / | / | / | -3% | 18%
O=C(NCCCCCCNC(=O)c1cccs1)c1cccs1 | 10%[57.1 µM] | 15 | 11% | 0 | 12% | 5%[57.1 µM]
COc1ccc(Cn2c(C(=O)O)c(CNCCc3cccs3)c3ccc(C)cc32)cc1 | -6% | / | / | / | -1% | -5%
Clc1ccc(-c2csc3ncnc(Sc4nnnn4C4CC4)c23)cc1 | 7% | / | -78% | / | / | 8%[0.0914 µM]
COc1ccc(C(C#N)N2N=C(C)CC2(C)C)cc1OC (configuration not stated) | 40µM* | -15 | 5% | 1 | 0% | 0%
Cc1ccc(/C=C(\C#N)C(=O)NCC2CCCO2)o1 (configuration not stated) | ? | -5 | 102% | -1 | -5% | -16%
N#Cc1c(-c2ccco2)nc(SCC(=O)Nc2cccc(Cl)c2)[nH]c1=O | 14µM* | 3 | 9% | -3 | 1% | -4%
NC(=O)c1oc2ccccc2c1NC(=O)c1ccc([N+](=O)[O-])o1 | -5% | -88* | -115% | -3 | 0% | -1%
O=C(/C=C\c1ccc(-c2ccccc2)o1)c1ccccc1 | 10µM* | -22 | 48% | 1 | 14% | -7%
Cc1ccc(NC(=O)C2CCCN2S(=O)(=O)c2ccc3nc(-c4ccccc4)[nH]c3c2)cc1C (configuration not stated) | 13% | / | / | / | -8% | -4%
Cc1ccc(NC(=O)c2cc(N3C(=O)C=CC3=O)ccc2N2CCOCC2)cc1 | 0.89µM* | -12 | -55% | -1 | 4% | 5%[57.1 µM]
COc1cc(C(C)=O)ccc1OC(=O)c1cc2cccc(OC)c2oc1=O | -21% | 17 | 0% | 2 | 2% | -12%
N#C/C(=C\c1ccccn1)c1nc2ccccc2s1 | 56µM* | 11 | -27% | 6 | 19% | -5%
CCOC(=O)/C=C/C(=O)OCC(=O)Nc1ccc(C)cc1 | 40µM* | -15 | -13% | 0 | 2% | 14%
COc1ccc(CNC(=O)COC(=O)/C=C/c2ccco2)cc1 | 28µM* | -4 | 0% | 0 | -14% | -4%
Cc1ccc(C(=O)c2ncc[nH]2)cc1 | 13%[57.1 µM] | 7 | 14µM* | 1 | -4% | 6%[57.1 µM]
Cc1ccc(C)c(NC(=O)N2CCC(CN3CCOCC3)CC2)c1 | -17% | / | / | / | 6% | -17%
CSc1ccccc1OCc1cc(C(=O)N(C)C(C)c2ccccn2)no1 (configuration not stated) | -10% | -7 | -2% | -2 | 8% | -6%
COCCCN1CCc2nc(SCC(=O)Nc3ccc(C)c(Cl)c3)[nH]c(=O)c2C1 | 14% | / | / | / | 14% | -2%
CCN(C(=O)c1ccc2c(c1)N(Cc1cccc(Cl)c1)C(=O)c1ccccc1S2=O)c1ccccc1 (configuration not stated) | 8%[57.1 µM] | / | / | / | 12% | 0%[57.1 µM]
SMILES | rTrxR1 inhibitor | Giardia killer | BRCA1 expr up | IL-2 act | IDH1 R132H inh | TrxR1 substrate
Cc1ccc(S(=O)(=O)c2c(N)n(Cc3ccco3)c3nc4ccccc4nc23)cc1C | 11µM* | 9 | -71% | 0 | -4% | 71%
CC1=C(C(=O)N2CCCCC2)C(c2cccc(Cl)c2)n2c(nc3ccccc32)N1 (configuration not stated) | -9% | / | 8% | / | -21% | -8%
CN(Cc1c(F)cccc1Cl)C(=O)CNC(=O)c1cccs1 | 8% | -6 | 11µM* | -2 | -12% | -2%
O=C(/C=C/c1ccccc1)/C=C/c1ccccc1 | 56µM* | -26 | -86% | -1 | -14% | -13%
Cc1csc(NC(=O)CSc2nnc(-c3ccoc3C)o2)n1 | 2% | 5 | 10µM* | -1 | 5% | 3%
COc1cc(/C=N/n2cnnc2)ccc1OS(=O)(=O)c1ccccc1[N+](=O)[O-] | ? | -21 | 39% | 0 | -3% | -4%
O=[N+]([O-])c1ccc(NN=Cc2ccco2)nc1 | 9% | 2 | 10µM* | -1 | -6% | -2%
CCOc1cc(NS(=O)(=O)c2ccccc2)c(OCC)cc1NC(=O)c1ccco1 | 71µM* | 7 | -45% | -4 | 8% | -2%
Cc1ccc(SCc2nc(-c3ccccn3)no2)cc1 | 19%[57.1 µM] | -4 | 5µM* | -2 | 1% | 2%[57.1 µM]
C1=C(c2cc3ccccc3cn2)CCCC1 | 13%[57.1 µM] | -2 | 10µM* | 1 | 8% | 6%[57.1 µM]
CN(C)c1ccc(/C=C/c2cc[n+](C)c3ccc4ccccc4c23)cc1 | 15% | / | -2% | / | / | -7%
NC(=NCc1ccco1)NC(=O)c1ccc(Cl)cc1 | -7%[57.1 µM] | -6 | 11µM* | -1 | -10% | -4%[57.1 µM]
Cc1ccc(SCC(c2ccccc2)N2CCN(CC(C)C)CCC2=O)cc1 (configuration not stated) | -26% | -17 | / | / | / | -11%
CCC(C)NC(=O)Cn1c(=O)ccc2cc(S(=O)(=O)N3CCCC3)ccc21 (configuration not stated) | 22%[57.1 µM] | / | 19% | / | -13% | -3%[57.1 µM]
Cc1ccc(S(=O)(=O)N2CCC(c3nc(-c4cccs4)nc4ccccc34)CC2)cc1 | 12% | -6 | 5% | / | / | 0%
CCOc1ccc(-c2nnc(N)s2)cc1 | -9% | -21 | ? | -1 | -1% | 7%
CCC(C)NC(=O)CS(=O)Cc1nc(-c2ccccc2C)oc1C (configuration not stated) | 7.1µM* | -7 | -4% | 1 | 0% | 18%[57.1 µM]
COC(=O)C1=C(C)OC(N)=C(C#N)C1c1ccco1 (configuration not stated) | 1% | 8 | -15% | -2 | -1% | 0%
CC(C)c1nnc(NC(=O)COc2ccc3c(c2)OCO3)s1 | 5% | -3 | 11µM* | 0 | 6% | 0%
CCCC(C(=O)NCc1ccco1)N(Cc1ccco1)C(=O)CNS(=O)(=O)c1ccccc1 (configuration not stated) | -1%[57.1 µM] | 10 | -8% | 0 | -3% | 2%[57.1 µM]
O=C(NCCCc1nc2ccccc2n1Cc1ccccc1F)c1ccco1 | 9% | / | / | / | -8% | 2%
CC(=O)NC(=O)NC1OC(=O)C(Cl)=C1Cl (configuration not stated) | 1.6µM* | -16 | -26% | -2 | 5% | -2%
CCOc1ccc(S(=O)(=O)N2CCN(c3cc(Cl)ccc3Cl)CC2)c2ccccc12 | 21% | / | 14% | / | -6% | -6%
Cc1ccc(NC(=O)c2ccc([N+](=O)[O-])o2)cc1S(=O)(=O)N1CCOCC1 | ? | -91* | -85% | -1 | 7% | -7%
Cc1oc2ncn(CC(C)C)c(=O)c2c1C(=O)NCCc1ccc(Cl)cc1 | 9% | / | 0% | / | -7% | 0%
O=C(CN1C(=O)CC(c2ccco2)Sc2ccccc21)Nc1ccccc1F (configuration not stated) | 25µM* | 5 | 0% | -4 | 15% | 2%
